Measurements published in PMC7862700, “An all-to-all approach to the identification of sequence-specific readers for epigenetic DNA modifications on cytosine”.

Assays:
Experiment in all cases: DAPPL (digital affinity profiling via proximity ligation, sequencing); 10 mM Tris-HCl pH 7.5, 50 mM NaCl, 1 mM DTT, 4% glycerol, room temperature, 30 min; GST-TFs on glutathione beads, 16-mer random dsDNA library, 0.1% formaldehyde crosslink after washing; high values mean tight binding
Conditions in all cases: protein: recombinant; tags: N-terminal GST; dsDNA, one strand shown
FLI1 = biological target: T1, FLI1 (Homo sapiens, UniProt Q01543 1-452)
T1 sequence: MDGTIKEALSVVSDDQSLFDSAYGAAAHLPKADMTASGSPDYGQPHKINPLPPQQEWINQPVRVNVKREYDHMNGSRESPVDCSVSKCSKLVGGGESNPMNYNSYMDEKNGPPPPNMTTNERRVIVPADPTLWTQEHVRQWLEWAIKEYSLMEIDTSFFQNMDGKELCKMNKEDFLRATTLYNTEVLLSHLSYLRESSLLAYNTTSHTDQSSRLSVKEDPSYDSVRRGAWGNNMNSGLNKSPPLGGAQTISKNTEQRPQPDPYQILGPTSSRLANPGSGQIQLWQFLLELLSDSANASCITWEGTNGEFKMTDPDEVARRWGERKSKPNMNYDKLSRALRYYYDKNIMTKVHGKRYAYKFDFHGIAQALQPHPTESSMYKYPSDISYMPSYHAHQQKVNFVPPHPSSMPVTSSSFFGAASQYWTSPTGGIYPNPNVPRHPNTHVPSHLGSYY
Method in brief: (§1)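 After expression in yeast as GST fusions, human transcription factors were bound to glutathione beads, DNA-barcoded and mixed with a tag-only sample. The pools were incubated with 200 nmole of a 16-mer random double-stranded DNA library in Tris/NaCl/DTT/glycerol buffer (30 min, room temperature), washed and crosslinked with 0.1% formaldehyde. Proximity ligation with BsaI/T4 ligase ran for 1 h at 37 °C, before PCR amplification and sequencing on an Illumina NextSeq500. Binding signal is a hexamer's read frequency for a factor divided by its frequency for the tag-only sample.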

ELK1 = biological target: T2, ELK1 (Homo sapiens, UniProt P19419 1-428)
T2 sequence: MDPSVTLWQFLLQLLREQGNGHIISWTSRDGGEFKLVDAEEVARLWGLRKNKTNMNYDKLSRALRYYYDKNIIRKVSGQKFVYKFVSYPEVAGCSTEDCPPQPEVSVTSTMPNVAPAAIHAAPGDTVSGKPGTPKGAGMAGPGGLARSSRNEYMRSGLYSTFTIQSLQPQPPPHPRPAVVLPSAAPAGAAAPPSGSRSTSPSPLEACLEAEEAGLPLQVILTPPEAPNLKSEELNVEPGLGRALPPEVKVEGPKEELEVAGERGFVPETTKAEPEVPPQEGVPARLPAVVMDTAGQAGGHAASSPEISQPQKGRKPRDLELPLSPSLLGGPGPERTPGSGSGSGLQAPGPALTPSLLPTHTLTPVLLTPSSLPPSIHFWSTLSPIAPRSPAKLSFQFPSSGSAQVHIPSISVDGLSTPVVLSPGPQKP
Method in brief: as §1

GABPA = biological target: T3, GABPA (Homo sapiens, UniProt Q06546 1-454)
T3 sequence: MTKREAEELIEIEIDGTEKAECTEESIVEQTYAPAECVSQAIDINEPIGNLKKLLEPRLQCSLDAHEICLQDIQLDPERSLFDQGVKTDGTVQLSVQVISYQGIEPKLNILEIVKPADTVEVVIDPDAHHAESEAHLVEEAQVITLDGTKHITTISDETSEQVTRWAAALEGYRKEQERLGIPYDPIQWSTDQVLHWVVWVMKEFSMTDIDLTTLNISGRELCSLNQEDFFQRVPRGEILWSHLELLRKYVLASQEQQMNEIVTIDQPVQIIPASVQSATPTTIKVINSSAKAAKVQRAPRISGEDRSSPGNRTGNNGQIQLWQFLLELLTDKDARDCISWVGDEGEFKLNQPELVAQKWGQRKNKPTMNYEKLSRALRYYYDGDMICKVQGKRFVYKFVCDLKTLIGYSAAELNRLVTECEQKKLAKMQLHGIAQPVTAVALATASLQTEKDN
Method in brief: as §1

ERG = biological target: T4, ERG (Homo sapiens, UniProt P11308 1-479)
T4 sequence: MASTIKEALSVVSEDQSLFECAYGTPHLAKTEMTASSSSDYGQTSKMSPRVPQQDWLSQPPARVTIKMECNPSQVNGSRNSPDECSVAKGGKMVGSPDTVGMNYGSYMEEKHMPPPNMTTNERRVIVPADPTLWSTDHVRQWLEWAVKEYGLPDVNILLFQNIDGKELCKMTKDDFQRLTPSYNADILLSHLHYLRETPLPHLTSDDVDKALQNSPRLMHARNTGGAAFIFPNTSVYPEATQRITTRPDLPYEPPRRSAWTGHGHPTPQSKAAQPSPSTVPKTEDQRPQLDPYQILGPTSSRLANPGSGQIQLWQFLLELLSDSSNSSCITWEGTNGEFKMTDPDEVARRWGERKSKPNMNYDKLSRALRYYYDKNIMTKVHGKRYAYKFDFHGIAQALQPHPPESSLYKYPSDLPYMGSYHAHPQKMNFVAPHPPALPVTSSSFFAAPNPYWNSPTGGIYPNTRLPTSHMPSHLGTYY
Method in brief: as §1

ELF1 = ELF1 (Homo sapiens, UniProt P32519 1-619)
Chain of ELF1 (P32519 whole entry): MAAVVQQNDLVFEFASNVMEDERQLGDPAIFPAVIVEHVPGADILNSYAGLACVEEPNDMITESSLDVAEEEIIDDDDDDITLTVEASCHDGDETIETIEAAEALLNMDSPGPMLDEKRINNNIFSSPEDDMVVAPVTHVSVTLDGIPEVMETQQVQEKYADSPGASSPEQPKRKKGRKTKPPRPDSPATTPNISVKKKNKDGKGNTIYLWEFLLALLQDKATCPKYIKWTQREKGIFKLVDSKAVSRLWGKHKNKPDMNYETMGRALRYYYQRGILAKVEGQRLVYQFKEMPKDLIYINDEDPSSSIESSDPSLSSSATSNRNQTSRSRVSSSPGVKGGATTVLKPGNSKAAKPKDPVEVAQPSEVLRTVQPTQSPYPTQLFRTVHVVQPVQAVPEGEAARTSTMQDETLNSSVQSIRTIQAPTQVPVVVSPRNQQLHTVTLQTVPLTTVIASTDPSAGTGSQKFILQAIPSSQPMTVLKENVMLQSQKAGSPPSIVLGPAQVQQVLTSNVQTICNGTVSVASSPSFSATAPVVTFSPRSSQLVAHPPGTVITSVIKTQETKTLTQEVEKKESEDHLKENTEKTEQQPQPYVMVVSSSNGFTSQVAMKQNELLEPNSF
Method in brief: as §1

EHF = biological target: T5, EHF (Homo sapiens, UniProt Q9NZC4 1-300)
T5 sequence: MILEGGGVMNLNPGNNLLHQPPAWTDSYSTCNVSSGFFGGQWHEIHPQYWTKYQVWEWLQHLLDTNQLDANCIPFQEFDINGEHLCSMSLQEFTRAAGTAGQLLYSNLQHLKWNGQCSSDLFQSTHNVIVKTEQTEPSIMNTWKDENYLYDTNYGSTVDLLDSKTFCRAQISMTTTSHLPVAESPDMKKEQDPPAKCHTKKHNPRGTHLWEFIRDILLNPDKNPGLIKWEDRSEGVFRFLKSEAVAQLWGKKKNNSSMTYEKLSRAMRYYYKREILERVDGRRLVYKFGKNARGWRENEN
Method in brief: as §1

SPI1 = SPI1 (Homo sapiens, UniProt P17947 1-270)
Method in brief: as §1

SPIB = SPIB (Homo sapiens, UniProt Q01892 1-262)
Chain of SPIB (Q01892 whole entry): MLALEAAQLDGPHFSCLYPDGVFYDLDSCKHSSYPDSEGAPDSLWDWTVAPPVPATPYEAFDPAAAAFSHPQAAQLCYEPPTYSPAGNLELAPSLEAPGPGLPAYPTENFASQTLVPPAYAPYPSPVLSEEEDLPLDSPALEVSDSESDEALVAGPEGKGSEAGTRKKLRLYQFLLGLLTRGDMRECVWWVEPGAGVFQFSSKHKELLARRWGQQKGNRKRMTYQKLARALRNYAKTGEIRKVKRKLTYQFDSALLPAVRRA
Method in brief: as §1

ELK3 = biological target: T6, ELK3 (Homo sapiens, UniProt P41970 1-407)
T6 sequence: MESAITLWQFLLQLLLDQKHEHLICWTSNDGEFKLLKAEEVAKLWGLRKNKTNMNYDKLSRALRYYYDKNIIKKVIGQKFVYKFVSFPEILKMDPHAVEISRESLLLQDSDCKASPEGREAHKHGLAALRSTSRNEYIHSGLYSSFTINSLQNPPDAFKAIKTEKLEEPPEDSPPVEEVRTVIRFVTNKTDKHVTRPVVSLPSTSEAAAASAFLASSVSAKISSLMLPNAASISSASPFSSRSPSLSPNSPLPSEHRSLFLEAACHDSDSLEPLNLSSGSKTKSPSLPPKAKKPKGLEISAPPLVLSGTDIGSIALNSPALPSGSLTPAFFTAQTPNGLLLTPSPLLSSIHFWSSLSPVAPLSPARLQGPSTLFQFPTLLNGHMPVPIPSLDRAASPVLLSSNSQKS
Method in brief: as §1

FEV = biological target: T7, FEV (Homo sapiens, UniProt Q99581 1-238)
T7 sequence: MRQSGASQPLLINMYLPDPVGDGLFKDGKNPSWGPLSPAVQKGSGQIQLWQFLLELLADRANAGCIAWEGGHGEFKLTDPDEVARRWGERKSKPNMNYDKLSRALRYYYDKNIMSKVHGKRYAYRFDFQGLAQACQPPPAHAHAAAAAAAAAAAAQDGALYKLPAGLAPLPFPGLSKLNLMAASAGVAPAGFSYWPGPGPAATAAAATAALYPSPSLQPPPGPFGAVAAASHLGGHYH
Method in brief: as §1

ETV5 = ETV5 (Homo sapiens, UniProt P41161 1-510)
Chain of ETV5 (P41161 whole entry): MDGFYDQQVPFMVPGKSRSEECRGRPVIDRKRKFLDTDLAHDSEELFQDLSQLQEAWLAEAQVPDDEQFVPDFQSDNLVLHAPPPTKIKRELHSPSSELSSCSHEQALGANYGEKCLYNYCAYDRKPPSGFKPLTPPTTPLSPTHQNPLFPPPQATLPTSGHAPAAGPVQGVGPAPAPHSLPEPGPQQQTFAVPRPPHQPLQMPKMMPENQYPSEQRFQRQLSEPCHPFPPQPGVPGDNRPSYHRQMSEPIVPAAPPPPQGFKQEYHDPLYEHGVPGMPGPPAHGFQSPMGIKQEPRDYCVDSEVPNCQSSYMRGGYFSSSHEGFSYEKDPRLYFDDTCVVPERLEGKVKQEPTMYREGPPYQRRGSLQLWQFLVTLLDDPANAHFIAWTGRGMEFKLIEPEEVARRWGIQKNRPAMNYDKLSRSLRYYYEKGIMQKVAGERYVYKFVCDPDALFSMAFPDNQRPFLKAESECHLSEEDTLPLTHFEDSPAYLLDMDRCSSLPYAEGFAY
Method in brief: as §1

SPIC = biological target: T8, SPIC (Homo sapiens, UniProt Q8N5J4 1-248)
T8 sequence: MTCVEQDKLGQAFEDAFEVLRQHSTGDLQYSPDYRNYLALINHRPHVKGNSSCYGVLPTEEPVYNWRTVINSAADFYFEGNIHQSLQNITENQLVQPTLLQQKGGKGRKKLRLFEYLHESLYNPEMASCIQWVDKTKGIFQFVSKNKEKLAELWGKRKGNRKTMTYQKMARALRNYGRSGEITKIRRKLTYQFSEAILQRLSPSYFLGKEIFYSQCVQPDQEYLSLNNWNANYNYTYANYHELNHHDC
Method in brief: as §1

ELF4 = ELF4 (Homo sapiens, UniProt Q99607 1-663)
Chain of ELF4 (Q99607 whole entry): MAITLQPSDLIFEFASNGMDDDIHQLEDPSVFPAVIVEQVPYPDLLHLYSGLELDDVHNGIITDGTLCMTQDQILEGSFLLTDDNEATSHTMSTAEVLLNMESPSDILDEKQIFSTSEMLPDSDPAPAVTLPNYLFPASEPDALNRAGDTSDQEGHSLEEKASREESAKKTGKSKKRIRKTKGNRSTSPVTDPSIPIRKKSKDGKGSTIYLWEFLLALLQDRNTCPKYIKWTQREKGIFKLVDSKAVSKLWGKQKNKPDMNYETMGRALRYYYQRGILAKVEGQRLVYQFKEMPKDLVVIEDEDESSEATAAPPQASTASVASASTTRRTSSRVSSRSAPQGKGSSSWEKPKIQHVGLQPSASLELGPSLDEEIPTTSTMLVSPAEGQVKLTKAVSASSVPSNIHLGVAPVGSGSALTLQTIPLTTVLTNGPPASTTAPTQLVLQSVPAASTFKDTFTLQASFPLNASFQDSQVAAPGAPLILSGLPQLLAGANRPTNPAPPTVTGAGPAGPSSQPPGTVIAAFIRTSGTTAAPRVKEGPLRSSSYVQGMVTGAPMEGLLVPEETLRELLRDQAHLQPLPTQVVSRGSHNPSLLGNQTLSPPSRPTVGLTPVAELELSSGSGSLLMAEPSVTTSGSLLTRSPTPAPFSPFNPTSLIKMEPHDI
Method in brief: as §1

ELK4 = biological target: T9, ELK4 (Homo sapiens, UniProt P28324-2 1-405)
T9 sequence: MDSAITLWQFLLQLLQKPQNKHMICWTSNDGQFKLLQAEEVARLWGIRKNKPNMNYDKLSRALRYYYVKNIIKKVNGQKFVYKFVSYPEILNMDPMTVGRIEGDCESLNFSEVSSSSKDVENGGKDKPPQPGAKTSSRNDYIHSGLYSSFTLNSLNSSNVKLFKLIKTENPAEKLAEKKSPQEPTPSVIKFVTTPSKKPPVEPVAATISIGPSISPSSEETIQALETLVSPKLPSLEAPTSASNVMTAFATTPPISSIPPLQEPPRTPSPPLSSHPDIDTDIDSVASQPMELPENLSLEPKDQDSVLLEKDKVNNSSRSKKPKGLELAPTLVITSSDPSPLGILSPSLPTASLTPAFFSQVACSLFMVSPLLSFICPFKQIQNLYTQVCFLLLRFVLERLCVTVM
Method in brief: as §1

ETV2 = biological target: T10, ETV2 (Homo sapiens, UniProt O00321 1-342)
T10 sequence: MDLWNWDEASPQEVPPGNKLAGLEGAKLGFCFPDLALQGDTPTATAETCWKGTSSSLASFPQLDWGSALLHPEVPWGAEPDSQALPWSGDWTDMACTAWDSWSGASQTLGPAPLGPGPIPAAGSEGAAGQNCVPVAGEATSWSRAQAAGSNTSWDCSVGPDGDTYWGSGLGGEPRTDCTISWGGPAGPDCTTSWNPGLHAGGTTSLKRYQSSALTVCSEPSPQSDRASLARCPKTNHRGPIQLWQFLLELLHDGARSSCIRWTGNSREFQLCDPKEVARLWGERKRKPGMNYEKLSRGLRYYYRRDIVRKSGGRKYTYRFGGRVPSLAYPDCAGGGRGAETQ
Method in brief: as §1

ELF3 = biological target: T11, ELF3 (Homo sapiens, UniProt P78545 1-371)
T11 sequence: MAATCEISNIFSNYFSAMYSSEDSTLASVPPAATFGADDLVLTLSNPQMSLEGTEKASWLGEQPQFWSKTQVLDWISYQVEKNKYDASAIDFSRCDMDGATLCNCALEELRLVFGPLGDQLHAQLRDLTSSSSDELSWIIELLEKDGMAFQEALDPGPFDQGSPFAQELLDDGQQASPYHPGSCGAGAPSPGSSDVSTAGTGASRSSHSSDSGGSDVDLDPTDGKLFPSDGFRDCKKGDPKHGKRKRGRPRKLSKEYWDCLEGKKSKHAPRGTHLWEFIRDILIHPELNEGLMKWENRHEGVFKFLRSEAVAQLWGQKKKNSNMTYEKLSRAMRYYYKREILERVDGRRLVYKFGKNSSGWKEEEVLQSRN
Method in brief: as §1

ETV1 = ETV1 (Homo sapiens, UniProt P50549 1-477)
Chain of ETV1 (P50549 whole entry): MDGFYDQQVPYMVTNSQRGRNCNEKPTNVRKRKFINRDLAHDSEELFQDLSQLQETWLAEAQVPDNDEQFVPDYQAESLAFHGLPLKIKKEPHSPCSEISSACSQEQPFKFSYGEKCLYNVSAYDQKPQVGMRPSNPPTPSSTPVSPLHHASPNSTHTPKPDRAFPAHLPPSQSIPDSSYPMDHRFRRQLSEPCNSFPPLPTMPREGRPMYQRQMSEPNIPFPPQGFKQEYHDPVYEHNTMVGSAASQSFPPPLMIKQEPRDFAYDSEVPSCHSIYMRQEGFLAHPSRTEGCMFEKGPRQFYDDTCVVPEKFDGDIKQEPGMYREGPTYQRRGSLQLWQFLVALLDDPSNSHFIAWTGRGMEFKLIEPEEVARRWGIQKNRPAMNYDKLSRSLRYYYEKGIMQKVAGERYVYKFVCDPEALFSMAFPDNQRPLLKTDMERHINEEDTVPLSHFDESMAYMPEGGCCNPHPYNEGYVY
Method in brief: as §1

Row | Sequence | binding signal (FLI1) | binding signal (ELK1) | binding signal (GABPA) | binding signal (ERG) | binding signal (ELF1) | binding signal (EHF) | binding signal (SPI1) | binding signal (SPIB) | binding signal (ELK3) | binding signal (FEV) | binding signal (ETV5) | binding signal (SPIC) | binding signal (ELF4) | binding signal (ELK4) | binding signal (ETV2) | binding signal (ELF3) | binding signal (ETV1)
1 | GATGTC | 1.25 fold enrichment (6-mer frequency, TF over GST control) | 1.37 fold enrichment (6-mer frequency, TF over GST control) | 1.24 fold enrichment (6-mer frequency, TF over GST control) | 1.41 fold enrichment (6-mer frequency, TF over GST control) | 1.22 fold enrichment (6-mer frequency, TF over GST control) | 1.31 fold enrichment (6-mer frequency, TF over GST control) | 1.23 fold enrichment (6-mer frequency, TF over GST control) | 1.37 fold enrichment (6-mer frequency, TF over GST control) | 1.19 fold enrichment (6-mer frequency, TF over GST control) | 1.59 fold enrichment (6-mer frequency, TF over GST control) | 1.37 fold enrichment (6-mer frequency, TF over GST control) | 1.23 fold enrichment (6-mer frequency, TF over GST control) | 1.24 fold enrichment (6-mer frequency, TF over GST control) | 1.15 fold enrichment (6-mer frequency, TF over GST control) | 1.24 fold enrichment (6-mer frequency, TF over GST control) | 1.25 fold enrichment (6-mer frequency, TF over GST control) | 1.3 fold enrichment (6-mer frequency, TF over GST control)
2 | CCGCCC | 1.33 fold enrichment (6-mer frequency, TF over GST control) | 1.39 fold enrichment (6-mer frequency, TF over GST control) | 1.27 fold enrichment (6-mer frequency, TF over GST control) | 1.29 fold enrichment (6-mer frequency, TF over GST control) | 1.35 fold enrichment (6-mer frequency, TF over GST control) | 1.29 fold enrichment (6-mer frequency, TF over GST control) | 1.17 fold enrichment (6-mer frequency, TF over GST control) | 1.19 fold enrichment (6-mer frequency, TF over GST control) | 1.48 fold enrichment (6-mer frequency, TF over GST control) | 1.38 fold enrichment (6-mer frequency, TF over GST control) | 1.34 fold enrichment (6-mer frequency, TF over GST control) | 1.33 fold enrichment (6-mer frequency, TF over GST control) | 1.4 fold enrichment (6-mer frequency, TF over GST control) | 1.08 fold enrichment (6-mer frequency, TF over GST control) | 1.2 fold enrichment (6-mer frequency, TF over GST control) | 1.28 fold enrichment (6-mer frequency, TF over GST control) | 1.26 fold enrichment (6-mer frequency, TF over GST control)
